LGR2 antag = blocks bursicon-induced cAMP signaling via Drosophila LGR2 | HEK293 LGR2, CRE-luciferase, bursicon-stimulated, 4 h | inhibition, % at 9.99 µM | 0.35% of 380,000 active | AID 720647;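 active means drop in luminescence signal, shown as inhibition above about 50% in the replicate tests, limit read from the data, passing the limit was not always enough; inconclusive means probably only some replicates passing the limit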;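 further: agonist challenge used bursicon conditioned medium at about half maximal strength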
EWS-Fli inh = inhibitors of EWS/Fli oncoprotein transcriptional activity. A673 NR0B1-luciferase reporter, viability-normalised. inhibition, % at 12.6 µM. 0.67% of 350,000 active;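 active means mean inhibition of at least 50% after viability correction, with every replicate also passing that limit; inconclusive means mean reaches 50% but only one of two replicates passes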;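 further: firefly luciferase signal divided by Alamar Blue viability fluorescence both relative to DMSO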
TROY signal inh = blocks TROY-dependent signaling in reporter cells; Q293 LMP1-TROYcd NF-kB luciferase reporter, 4 h; inhibition, % at 10 µM; 0.98% of 360,000 active;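 active means compounds whose plate-normalised and pattern-corrected inhibition of the luciferase reporter signal at the single screening dose is 50% or more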
TWEAK-Fn14 inh = inhibitors of TWEAK-Fn14 interaction signaling; inhibition, % at 10 µM; TWEAK-stimulated Fn14 reporter cells, luciferase luminescence, 8 h; 2% of 360,000 active; in the data active means inhibition above about 50%
LMP1 NFkB inh = inhibitors of Epstein-Barr LMP1-induced NF-kappaB reporter. LMP1-induced NF-kappaB luciferase reporter cells, luminescence. inhibition, % at 12.5 µM. 0.69% of 350,000 active. AID 504558; in the data active means inhibition above about 41%; inconclusive means no clear call, values can overlap the other calls
Of the large screens only hits and unclear results are named; the others gave an inactive call. Rows were chosen to be rich in hits. Some 2.5% of all compounds tested hit in one or more screens of this group.

O=C1c2cccc(OCC(=O)N3CCCc4ccccc43)c2CCN1Cc1ccc(Br)cc1	TWEAK-Fn14 inh 79 (no result: EWS-Fli inh)
C[C@@H]1CN([C@@H](C)CO)C(=O)c2cc(NS(=O)(=O)c3ccccc3)ccc2O[C@@H](C)CCCCO[C@@H]1CN(C)S(=O)(=O)c1cn(C)cn1	none (no result: TROY signal inh, TWEAK-Fn14 inh, LMP1 NFkB inh)
O=C(c1ccc(F)cc1)N1CCCCN2[C@H](CO)[C@@H](c3ccc(-c4ccc(F)cc4)cc3)[C@H]2C1	none (no result: LGR2 antag, TROY signal inh, TWEAK-Fn14 inh, LMP1 NFkB inh)
CCOC(=O)/C(=C/c1ccc(N2CCC(c3ccccc3)=N2)cc1)C(C)=O	LMP1 NFkB inh 94.0 (no result: LGR2 antag, EWS-Fli inh)
CCOC(=O)c1c(C)[nH]c(C2=NNC(=Nc3ccccc3)SC2)c1C	none
COc1ccccc1CN1[C@H](C(=O)NCCc2ccncc2)[C@@H](CO)[C@@H]2Cn3c(cccc3=O)[C@@H]21	none (no result: TROY signal inh, TWEAK-Fn14 inh, LMP1 NFkB inh)
Cc1cc(C(=O)Nc2ccc3c(c2)C(=O)N(C)[C@H]2CC[C@@H](CC(=O)NCc4ccc(-c5ccccc5)cc4)O[C@H]2CO3)no1	none (no result: TROY signal inh, TWEAK-Fn14 inh, LMP1 NFkB inh)
CC(C)(C)c1ccc(C2CC2C(=O)N/N=C\c2ccc[nH]2)cc1 (stereo not given)	EWS-Fli inh 62
Cc1ccc(NC2Sc3ccccc3NC2=O)cc1 (stereo not given)	TWEAK-Fn14 inh 56
CC1CCN(CCOc2ccc(C(=O)c3ccccc3)cc2)CC1	LMP1 NFkB inh 80
CCOC(=O)c1cccc(NC(=O)Nc2ccc(OCC)cc2)c1	EWS-Fli inh 84
COc1cc(/C=C2\CCC/C(=C\c3ccc(O)c(OC)c3)C2=O)ccc1O	EWS-Fli inh 77, TWEAK-Fn14 inh 85
COc1ccc2c3c([nH]c2c1)[C@H](CO)N(C(=O)C1CCCC1)CC31CN(S(C)(=O)=O)C1	none (no result: TROY signal inh, TWEAK-Fn14 inh, LMP1 NFkB inh)
Cc1ccc(-n2c(=O)c3c(c4cc(C)ccc4n3C)n(CC(=O)NCC3CCCO3)c2=O)cc1 (stereo not given)	LMP1 NFkB inh 49
CCc1cc2c(N3CCN(c4ccccc4)CC3)ncnc2s1	TWEAK-Fn14 inh 61, LMP1 NFkB inh 44 (no result: EWS-Fli inh)
Oc1ccc(N2CCN(c3ncnc4sc(-c5ccccc5)cc34)CC2)cc1	none
Cc1cc(C)nc(SCC(=O)OCN2C(=O)c3ccccc3C2=O)n1	LMP1 NFkB inh 85 (no result: LGR2 antag, EWS-Fli inh)
CCOc1cccc(/C=N/Nc2ccc(S(=O)(=O)N(CC)CC)cn2)c1O	LMP1 NFkB inh 57.2
C/C=C/c1ccc2c(c1)O[C@H](CN(C)CC1CC1)[C@H](C)CN([C@@H](C)CO)S2(=O)=O	none (no result: TROY signal inh, TWEAK-Fn14 inh, LMP1 NFkB inh)
C[C@@H]1CCCCO[C@@H](CN(C)S(C)(=O)=O)[C@@H](C)CN([C@H](C)CO)C(=O)c2cc(NC(=O)c3ccccc3)ccc2O1	none (no result: TROY signal inh, TWEAK-Fn14 inh, LMP1 NFkB inh)
CCCCOc1ccc2c(c1)/C(=C(\C(Cl)=C(Cl)Cl)[N+](=O)[O-])N2	LMP1 NFkB inh 44
COc1cccc(-c2nnc(SC(C(=O)c3c[nH]c4ccccc34)c3ccccc3)n2C)c1 (stereo not given)	TWEAK-Fn14 inh 50.8
CC1CCN(c2ccc3c(c2)S(=O)(=O)c2cccc(C(=O)NC[C@@H]4CCCO4)c2C3=O)CC1	none
Cc1cc(-c2ccccc2)n(-c2cc(N/N=C/c3ccccc3O)ncn2)n1	TWEAK-Fn14 inh 68.7 (no result: EWS-Fli inh)
CCc1ccc(C2=NNC(=Nc3cccc(S(=O)(=O)N(C)C)c3)SC2)cc1	TWEAK-Fn14 inh 72 (no result: LGR2 antag)
Cc1cc(C(F)(F)Cl)n2ncc(-c3ccccn3)c2n1	none
CC(C)Nc1ncnc2ccc(Br)cc12	TWEAK-Fn14 inh 78
Cc1ccnc(N2C(=O)c3cccc4c([N+](=O)[O-])ccc(c34)C2=O)c1	EWS-Fli inh 66
C=CC[C@H](CC(=O)N(CCO)Cc1ccccc1)C(=O)N[C@@H](COC(=O)[C@H](CC=C)CC(=O)OC(C)(C)C)Cc1c[nH]c2ccccc12	none
CCCS(=O)(=O)c1ncc(Cl)c(C(=O)Nc2ccc(S(=O)(=O)Nc3ncccn3)cc2)n1	none
O=C(c1ccc2ccccc2c1)c1cccc(F)c1C(=O)O	none
Cc1ccc(NC(=O)c2cc(-c3ccccc3)n[nH]2)cc1	none
CCCNC(=O)N1CC2(CN(S(=O)(=O)c3cccc(OC)c3)C2)c2c(n(C)c3cc(OC)ccc23)[C@H]1CO	none (no result: TROY signal inh, TWEAK-Fn14 inh, LMP1 NFkB inh)
O=C1C=CC(=O)C(CNc2ccc(C(=O)OCc3ccccc3)cc2)=C1	EWS-Fli inh 59, TWEAK-Fn14 inh 107
N#CCSc1nccc(-c2cc(Cl)sc2Cl)n1	none (no result: LGR2 antag, EWS-Fli inh)
C[C@@H]1CN([C@H](C)CO)C(=O)c2cc(NS(=O)(=O)c3cn(C)cn3)ccc2O[C@@H](C)CCCCO[C@@H]1CN(C)S(=O)(=O)c1cn(C)cn1	none (no result: TROY signal inh, TWEAK-Fn14 inh, LMP1 NFkB inh)

Screening results deposited in PubChem by several laboratories.
